Source: PubChem (NMMLSC)
In the library only some 1.2% were active in any assay of this set; here they are far more common.
GSH fluor = compound fluorescence on glutathione beads, profiling panel, artefact control, biophysical, 488/530 nm, flow cytometry; GSH beads flow cytometry, compound fluorescence 488/530 nm; hits give high values; fluorescence (KMESF) at 10 µM; 0.25% of 190,000 active; AID 1776, 2009; in the data active means fluorescence above about 89;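 further: glutathione beads carrying GST-tagged Bcl family fusion proteins plus one bare bead set; values are compound well signal with DMSO vehicle wells as background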
RGS8-Gao = RGS8-Galphao binding modulators, primary screen, biochemical, multiplexed bead flow cytometry; AID 1423, 2008; actives lie on both sides; response (percent of control binding), % at 10 µM; 0.34% of 220,000 active; in the data active means response below about 60% or above about 140%; inactive means in between;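 further: Galphao activated as the GDP aluminium fluoride complex binding bead-coupled RGS8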
Target sequence (P09471 whole entry, looked up): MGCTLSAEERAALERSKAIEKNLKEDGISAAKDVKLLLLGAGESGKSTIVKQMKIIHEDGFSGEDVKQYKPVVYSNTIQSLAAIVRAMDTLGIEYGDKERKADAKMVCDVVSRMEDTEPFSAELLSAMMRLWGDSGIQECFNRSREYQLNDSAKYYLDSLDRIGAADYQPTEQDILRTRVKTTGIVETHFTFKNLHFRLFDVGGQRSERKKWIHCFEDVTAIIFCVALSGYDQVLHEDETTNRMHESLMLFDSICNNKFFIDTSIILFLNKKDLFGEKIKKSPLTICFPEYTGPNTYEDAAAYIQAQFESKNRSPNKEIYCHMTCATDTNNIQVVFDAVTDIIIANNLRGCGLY
RGS4-Gao reg = modulators of RGS4 binding to Galphao, primary screen, biochemical, multiplexed bead flow cytometry | Guanine nucleotide-binding protein G(o) subunit alpha (Homo sapiens), P09471 | 0.33% of 220,000 active | AID 1415, 2008 | actives lie on both sides | binding response (% of control), % at 10 µM; in the data active means binding response below about 49% or above about 150%; inactive means in between;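 further: fluorescent Galphao activated with aluminum fluoride binding bead-coupled RGS4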
Avidin fluor = green autofluorescence of compounds with avidin beads – biophysical, 488/530 nm, flow cytometry, artefact control, profiling panel. compound fluorescence 488/530 nm; hits give high values. fluorescence (KMESF) at 10 µM. 0.38% of 220,000 active. AID 1775, 2009; in the data active means fluorescence above about 47
RGS16-Gao HTS = modulators of RGS16 binding to Galphao, primary screen, biochemical, human proteins, multiplexed bead flow cytometry | binding response (% of control), % at 10 µM | bead-based flow cytometry RGS16-Galphao binding, fluorescence; actives lie on both sides | AID 1441, 2008 | 0.38% of 220,000 active; call rule not given here;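 further: Galphao activated by GDP with aluminum fluoride before binding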
RGS7-Gao reg = RGS7-Galphao binding modulators, primary screen, biochemical, multiplexed bead flow cytometry. 0.35% of 220,000 active. binding response (% of control), % at 10 µM. Guanine nucleotide-binding protein G(o) subunit alpha (Homo sapiens), P09471. actives lie on both sides; in the data active means binding response below about 49% or above about 150%; inconclusive means no clear call, values can overlap the other calls; inactive means in between;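 further: fluorescent Galphao held in activated GDP-AlF4 state binding bead-coupled RGS7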
Active calls of the source: *; u = inconclusive; x = no result shown; [ ] = another dose, or the depositor's remark.

SMILES	GSH fluor	RGS8-Gao	RGS4-Gao reg	Avidin fluor	RGS16-Gao HTS	RGS7-Gao reg
Cc1ccc(OCCCCn2c(CO)nc3ccccc32)cc1	10	101	100	12	103	101
COc1cc(/C=N\Nc2ccc([N+](=O)[O-])cc2)ccc1OCC(=O)Nc1ccc(C)c(C)c1	13	100	92	61*	103	95
Cc1cc(NC(=O)CN2C(=O)NC(C)(c3ccc(OC(F)F)cc3)C2=O)no1 (stereo unspecified)	15	100	100	48*	97	110
COc1ccc(/C=C/C(=O)c2ccccc2O)cc1	17	103	159*[activator]	69*	107	148
CC(=O)Cc1nsc(NC(=O)c2ccc(-c3cc(C(F)(F)F)ccc3Cl)o2)n1	50	103	102	8	100	100
Cc1ccc(-n2c3nc(=O)[nH]c(=O)c-3cc3cc([N+](=O)[O-])ccc32)cc1	12	102	104	55*	109	118
COc1cc2c3c(c1OC)C1(C=CC(=O)C=C1)CC3N(C(=O)CCC(=O)O)CC2 (stereo unspecified)	x	101	98	7	97	u
COc1cc(SC)ccc1C(=O)N(Cc1ccccc1)c1ccccn1	x	92	107	51*	93	u
CC1(C)CC(NC(=O)c2ccccc2C(=O)NC2CC(C)(C)NC(C)(C)C2)CC(C)(C)N1	12	101	99	9	99	96
CCC(=O)c1ccc(OCc2ccc(C(=O)c3ccccc3)cc2)cc1	18	98	98	9	100	u
NS(=O)(=O)c1ccc(-c2ccc(/C=C3\C(=O)Nc4cc(Cl)ccc43)o2)cc1	4	100	91	10	95	91
CC(C)(C)c1ccc(C(=O)NNC(=O)c2cccc(Br)c2)cc1	32	108	118	65*	107	146
Cc1ccc(CN2CCN(/N=C/c3ccc(C(F)(F)F)cc3)CC2)c(C)c1	13	99	101	10	100	99
Cc1onc(-c2ccccc2Cl)c1C(=O)OCC(=O)Nc1ccc2c(c1)OCO2	263*	105	104	7	103	105
O=C(CCn1c(=O)sc2ccccc21)NCc1ccco1	120*	121	123	14	184	120
O=c1cc(CN2CCN(c3ccccc3)CC2)c2c(ccc3ccccc32)o1	14	98	100	55*	96	108
COC(=O)CSc1nnc(-c2ccco2)n1Cc1ccco1	27	104	107	72*	119	127
CCCCN=Cc1c(C)[nH]n(-c2ccccc2)c1=S	14	102	105	11	105	110
Cc1ccc(N(CC(O)Cn2nc(C)cc2C)S(=O)(=O)c2ccc3ccccc3c2)cc1 (stereo unspecified)	17	98	97	14	95	96
CC(C)C1N(C(=O)CN2CCCCC2)CCN1S(=O)(=O)c1ccccc1 (stereo unspecified)	7	97	95	10	95	87
CC(C)N1CCN(Cc2ccc(C#CC(C)(C)O)s2)CC1CCO (stereo unspecified)	8	97	99	2	100	99
Cc1nc(N2CCN(c3ccccc3)CC2)[nH]c(=O)c1Cc1cccc2ccccc12	23	96	114	197*	94	148
Cc1c(N=Cc2ccc[nH]2)c(=O)n(-c2ccccc2)n1C	20	95	99	56*	93	106
COc1ccc(-c2cc(C(=O)Nc3c(C)nn(Cc4ccc(Cl)cc4)c3C)no2)cc1	49	111	146	50*	165	135
O=C(Nc1ccc2c(c1)N(Cc1ccccc1)C(=O)c1ccccc1S2)NC1CC1	24	89	89	8	75	94
N#Cc1cccc(NC(=O)CC2CCCCC2)c1	260*	107	112	9	116	108
COC(=O)C(NNc1ccccc1)(NC(=O)c1cccc(F)c1)C(F)(F)F (stereo unspecified)	26	92	100	3	63	99
